Hit rate of the full screen: of about 330,000 compounds, about 2,600 (0.79%) were called active.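 Rule for the calls: active = mean ATP rescue above about 67%, or every replicate alone reaching that limit (limit read from the data, passing the limit was not always enough); inconclusive = no clear call, values can overlap the other calls; inactive = mean under the limit and some replicate under it.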 The full list was thinned out, with actives kept by preference.

This test in a line: suppressors of statin myotoxicity in C2C12 myotubes, primary screen, cell-based, single point, plate reader (AID 602340).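 Note: myotubes were challenged with 10 µM simvastatin during compound exposure.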 As to conditions: C2C12 myotubes + simvastatin, ATP luminescence, 48 h; at 7.49 µM; stronger effect = higher value; scaled: DMSO 0, geranylgeraniol control 100.
For `COc1ccc2nc(N3C(=O)C(O)=C(C(=O)c4ccco4)C3c3ccco3)sc2c1` (configuration not stated), the rescue of ATP level was 9.9% (inactive).

For the compound `C[C@@H]1CN([C@H](C)CO)C(=O)c2cc(C#CC3CC3)cnc2O[C@@H]1CN(C)Cc1cccc(C(=O)O)c1`, the rescue of ATP level was -0.6% (inactive).

For `CC1(C)Cc2cccc(OCC(=O)NCc3ccccc3)c2O1`, the rescue of ATP level is 1.33% (inactive).

Regarding `CO[C@@H]1CN(C)C(=O)c2cc(NC(=O)Nc3cc(F)ccc3F)ccc2OC[C@@H](C)N(C)C[C@H]1C`, the rescue of ATP level was -33.7% (inactive).

With `CC(C)Cn1c(SCC(=O)Nc2ccc(Cl)cc2F)nc(O)cc1=O`, the rescue of ATP level is 95.3% (active).

In the case of `CCS(=O)(=O)Nc1ccc2c(c1)C(=O)N(C)[C@@H]1CC[C@H](CC(=O)N[C@H]3CCN(Cc4ccccc4)C3)O[C@@H]1CO2`, the rescue of ATP level was 10.9% (inactive).

Take `COc1ccc(NC(=O)N(C)C[C@@H]2Oc3c(NC(=O)Nc4cccc5ccccc45)cccc3C(=O)N([C@@H](C)CO)C[C@H]2C)cc1`: the rescue of ATP level is 15.2% (inactive).

As for `Clc1ccccc1SCc1nc2ccccc2[nH]1`, the rescue of ATP level is 91.4% (active).

With `COCC(=O)N[C@H]1C=C[C@H](CC(=O)N2CCCCC2)O[C@H]1CO`, the rescue of ATP level is 6.62% (inactive).

For `CN1C(=O)c2cc(NS(C)(=O)=O)ccc2OC[C@@H]2O[C@@H](CC(=O)NCc3ccc(-c4ccccc4)cc3)CC[C@H]21`, the rescue of ATP level was 21.8% (inactive).

As for `CCOc1ccc(-c2nc(C)sc2CC(=O)O)cc1`, the rescue of ATP level was 87.4% (active).

In the case of `O=C(O)C1CC=C(Cl)CC1C(=O)NCc1ccccc1` (configuration not stated), the rescue of ATP level was -8.07% (inactive).

`CCCNC(=O)C[C@H]1C[C@@H]2c3cc(NC(=O)C4CCOCC4)ccc3O[C@@H]2[C@@H](CO)O1`: the rescue of ATP level was -1.71% (inactive).

`COc1ccc(OC)c(-c2csc(-c3cccs3)n2)c1`: the rescue of ATP level was -1.11% (inactive).

Regarding `CC(C)CC#Cc1cnc2c(c1)C(=O)N([C@H](C)CO)C[C@H](C)[C@H](CN(C)CC1CCOCC1)O2`, the rescue of ATP level is 17.7% (inactive).

Regarding `O=C(/C=C/Sc1ncn[nH]1)c1ccc(Cl)cc1`, the rescue of ATP level was 122% (active).

As to `CCOc1ccc(Nc2nc(Cc3nnc(SCC(=O)c4ccc(C)cc4)o3)cs2)cc1`, the rescue of ATP level was 76.7% (active).

Regarding `C[C@@H]1CN([C@@H](C)CO)C(=O)c2cc(C3=CCCCC3)cnc2O[C@H]1CN(C)CC1CCOCC1`, the rescue of ATP level was -11.9% (inactive).

On to `COc1ccccc1-c1cnc2c(c1)C(=O)N([C@H](C)CO)C[C@@H](C)[C@@H](CN(C)Cc1ccncc1)O2`, for which the rescue of ATP level is 41.2% (inactive).

Take `Cc1cc(C)c2c(-n3cccc3)c(C(=O)NNS(=O)(=O)c3ccc(F)cc3)sc2n1`: the rescue of ATP level is 7.07% (inactive).

Regarding `CN1c2ccccc2-c2nc3ccccc3n2C1c1ccco1` (configuration not stated), the rescue of ATP level was 96.4% (active).

On to `CO[C@@H]1CN(C)C(=O)c2cc(NS(=O)(=O)CC(F)(F)F)ccc2OC[C@@H](C)N(Cc2ccccn2)C[C@H]1C`, for which the rescue of ATP level was -12.7% (inactive).

As to `C/C=C/c1ccc2c(c1)O[C@H](CN(C)C(=O)C1CCCCC1)[C@@H](C)CN([C@@H](C)CO)S2(=O)=O`, the rescue of ATP level is 2.75% (inactive).

Consider `C[C@@H]1CN([C@H](C)CO)C(=O)c2cc(-c3ccc(C(=O)N(C)C)cc3)cnc2O[C@H]1CN(C)C(=O)C1CC1`, for which the rescue of ATP level was 5.72% (inactive).

`CO[C@@H]1CN(C)C(=O)c2cc(NS(=O)(=O)c3ccc(C)cc3)ccc2OC[C@H](C)N(Cc2nccs2)C[C@@H]1C`: the rescue of ATP level is 1.93% (inactive).

For `COc1ccc(S(=O)(=O)Nc2ccc3cn[nH]c3c2)cc1[N+](=O)[O-]`, the rescue of ATP level is 1.46% (inactive).

For `C[C@H](O)C#Cc1cnc2c(c1)C(=O)N([C@@H](C)CO)C[C@H](C)[C@@H](CN(C)C(=O)c1ccncc1)O2`, the rescue of ATP level is 8.21% (inactive).

Consider `COc1ccc(C2=NN(C(=O)CSc3nnnn3C)C(c3ccco3)C2)cc1` (configuration not stated), for which the rescue of ATP level is -6.88% (inactive).

Consider `C[C@@H]1CN([C@@H](C)CO)C(=O)c2cccc(NC(=O)Nc3ccc(F)cc3)c2O[C@@H]1CN(C)C(=O)Nc1ccccc1`, for which the rescue of ATP level is 7.96% (inactive).

On to `CC(C)OCCCNC(=O)CN1C(=O)/C(=C/c2ccccc2F)Oc2ccccc21`, for which the rescue of ATP level is -11.5% (inactive).

Turning to `COc1ccc(NC(=O)N(C)C[C@H]2Oc3c(NC(=O)Nc4cccc5ccccc45)cccc3C(=O)N([C@H](C)CO)C[C@@H]2C)cc1`, the rescue of ATP level was 75.6% (active).

`CCC(CC)c1nnc(NC(=O)C2CCN(C(=O)c3ccco3)CC2)s1`: the rescue of ATP level was -3.16% (inactive).

Consider `C[C@@H]1CN([C@H](C)CO)C(=O)Cc2cc(NC(=O)Cn3cnnn3)ccc2O[C@H]1CN(C)CC1CCCCC1`, for which the rescue of ATP level is 19.6% (inactive).

For the compound `CCCNC(=O)N(C)C[C@@H]1Oc2ncc(-c3ccccc3F)cc2C(=O)N([C@@H](C)CO)C[C@H]1C`, the rescue of ATP level is 15.3% (inactive).

Turning to `CO[C@@H]1CN(C)C(=O)c2cc(NC(=O)NC3CCCCC3)ccc2OC[C@H](C)N(CC2CCOCC2)C[C@H]1C`, the rescue of ATP level was -0.27% (inactive).

As to `CC(=O)Nc1ccc(C(=O)CSc2nc3ccc(C)cc3[nH]2)cc1`, the rescue of ATP level is 107% (active).

As for `CC(C)CC#Cc1cnc2c(c1)C(=O)N([C@@H](C)CO)C[C@H](C)[C@@H](CN(C)S(=O)(=O)c1cn(C)cn1)O2`, the rescue of ATP level was -12.3% (inactive).

Consider `CC1(C)Cc2cccc(OCC(=O)Nc3nccs3)c2O1`, for which the rescue of ATP level was 0.639% (inactive).

With `C/C=C/c1ccc2c(c1)O[C@@H](CN(C)CC1CCOCC1)[C@@H](C)CN([C@H](C)CO)S2(=O)=O`, the rescue of ATP level is 1.59% (inactive).

As to `Cc1nn(C)c(Oc2ccccc2)c1[N+](=O)[O-]`, the rescue of ATP level was 72.4% (active).

Regarding `C[C@@H]1CN([C@@H](C)CO)C(=O)Cc2cc(NS(=O)(=O)c3ccc(Cl)cc3)ccc2O[C@H]1CN(C)C(=O)Nc1cccc2ccccc12`, the rescue of ATP level is 25% (inactive).

As to `Nc1ccc(C(=O)OCC(=O)NC2CCS(=O)(=O)C2)cc1[N+](=O)[O-]` (configuration not stated), the rescue of ATP level is -3.1% (inactive).

Consider `Cc1ccc(S(=O)(=O)NCC(=O)N(CC(=O)NC2CCCCC2)Cc2ccco2)cc1`, for which the rescue of ATP level was 13.6% (inactive).

Take `Cc1cccc(-c2ccc([C@@H]3[C@H](CO)N4CCCCN(C(=O)c5ccc6c(c5)OCO6)C[C@@H]34)cc2)c1`: the rescue of ATP level is -11.7% (inactive).

For the compound `O=C(C[C@@H]1C[C@H]2c3cc(NC(=O)Nc4ccccc4F)ccc3O[C@H]2[C@@H](CO)O1)NCc1ccncc1`, the rescue of ATP level was 2.48% (inactive).

With `COc1cccc(S(=O)(=O)N[C@H]2C=C[C@H](CC(=O)NC3Cc4ccccc4C3)O[C@@H]2CO)c1`, the rescue of ATP level is 4.32% (inactive).

With `N#Cc1ccc(Oc2ccc(C(F)(F)F)cc2NC(=O)c2ccc(F)cc2)cc1`, the rescue of ATP level is -5.87% (inactive).

`Cc1cc(NCc2ccco2)n2c(nc3ccccc32)c1C#N`: the rescue of ATP level is -35.7% (inactive).

For the compound `CCCS(=O)(=O)N1CCCC(C(=O)N2CCN(c3ccccc3)CC2)C1` (configuration not stated), the rescue of ATP level is 103% (active).

For `COc1ccc(/C(O)=C2/C(=O)C(=O)N(CCCN(C)C)C2c2ccccc2)cc1OC` (configuration not stated), the rescue of ATP level was 14.8% (inactive).

For the compound `OCCNc1nc(Nc2ccc(Cl)c(Cl)c2)nc2ccccc12`, the rescue of ATP level is -27.5% (inactive).

Turning to `Cc1cc(C)n2nc(SCC(=O)NC(=O)NCc3ccco3)nc2n1`, the rescue of ATP level was -3.52% (inactive).

In the case of `CCCNC(=O)Nc1ccc2c(c1)C(=O)N(C)C[C@@H](OC)[C@@H](C)CN(C)[C@@H](C)CO2`, the rescue of ATP level is 0.886% (inactive).

Take `COc1cccc(C(=O)n2ccc(-c3cccs3)n2)c1`: the rescue of ATP level is 132% (active).

Take `Cc1ccc(S(=O)(=O)N(CC(O)CN2CCCCC2)c2cccc([N+](=O)[O-])c2)cc1` (configuration not stated): the rescue of ATP level was 5.45% (inactive).

For `CC(C)C#Cc1ccc2c(c1)O[C@@H](CN(C)C(=O)CN(C)C)[C@@H](C)CN([C@H](C)CO)S2(=O)=O`, the rescue of ATP level is -17.5% (inactive).

As for `COc1ccc(C#Cc2cnc3c(c2)C(=O)N([C@H](C)CO)C[C@@H](C)[C@H](CN(C)C(=O)Nc2cccc(OC)c2)O3)cc1`, the rescue of ATP level was 114% (active).

As to `Cc1ccc(S(=O)(=O)N2[C@@H](c3ccccc3F)C(C(=O)O)=CC[C@H]2c2ccc(Cl)cc2)cc1`, the rescue of ATP level is 21.4% (inactive).

In the case of `C[C@H](CO)N1C[C@H](C)[C@@H](CN(C)Cc2ccc(Cl)c(Cl)c2)Oc2ccc(NC(=O)Cn3cnnn3)cc2CC1=O`, the rescue of ATP level was 88.7% (active).

With `COCC(=O)Nc1ccc2c(c1)[C@H]1C[C@H](CC(=O)NCc3cccnc3)O[C@H](CO)[C@H]1O2`, the rescue of ATP level was -1.76% (inactive).

In the case of `CC(=O)Nc1ccc(C(=O)CSc2nnc(Cc3ccccc3)o2)cc1`, the rescue of ATP level is 1.31% (inactive).

For the compound `CCOc1ccc(NC(=O)c2ccc(NC(=O)COC(=O)c3ccc(NC(=O)CC#N)cc3)cc2)cc1`, the rescue of ATP level was -8.99% (inactive).

Take `C[C@H]1CCCCO[C@H](CN(C)Cc2ccccc2)[C@@H](C)CN([C@@H](C)CO)C(=O)c2cc(NS(C)(=O)=O)ccc2O1`: the rescue of ATP level is 0.662% (inactive).

Turning to `C[C@@H]1CN([C@H](C)CO)S(=O)(=O)c2ccc(C#CCC3CCCC3)cc2O[C@H]1CN(C)Cc1ccc(C(=O)O)cc1`, the rescue of ATP level is 3.68% (inactive).

On to `Cn1c(SCC(=O)Nc2ccc(Cl)cc2)nc(O)cc1=O`, for which the rescue of ATP level is 21.6% (inactive).

In the case of `C[C@H]1CN([C@@H](C)CO)C(=O)Cc2cc(NC(=O)CCCCCC(=O)Nc3ccccc3N)ccc2O[C@@H]1CN(C)Cc1ccncc1`, the rescue of ATP level is 20.5% (inactive).

`CC(=O)N(C)C[C@H]1Oc2cc(C#CC3CC3)ccc2S(=O)(=O)N([C@H](C)CO)C[C@@H]1C`: the rescue of ATP level was 9.57% (inactive).

As to `Cc1ccc(-c2nc(CS(=O)(=O)CC(=O)NCc3ccc4c(c3)OCO4)c(C)o2)cc1`, the rescue of ATP level was 28.8% (inactive).

As for `CCOC(=O)CN1CC23C=CC(O2)C(C(=O)Nc2ccc(F)cc2)C3C1=O` (configuration not stated), the rescue of ATP level is 97% (active).

As to `COc1cccc(C(O)c2nc(-c3ccc(C)c(C)c3)cs2)c1` (configuration not stated), the rescue of ATP level is 8.62% (inactive).

Turning to `COCC(=O)Nc1ccc2c(c1)OC[C@H](C)NC[C@@H](C)[C@H](OC)CN(C)C2=O`, the rescue of ATP level was 7.72% (inactive).

As to `CCc1ccc(CNC(=O)C2CCCN(c3nc4ccccc4o3)C2)cc1` (configuration not stated), the rescue of ATP level is 28.3% (inactive).

As for `COc1ccc(C(=O)Nc2ccc3c(c2)OC[C@H](C)N(C(C)=O)C[C@@H](C)[C@@H](OC)CN(C)C3=O)cc1`, the rescue of ATP level was -4.78% (inactive).

Take `COc1cccc(C(=O)Nc2ccc3c(c2)C(=O)N(C)[C@@H]2CC[C@@H](CC(=O)NCCCN4CCOCC4)O[C@@H]2CO3)c1`: the rescue of ATP level was 8.62% (inactive).

Consider `COCC(=O)Nc1ccc2c(c1)OC[C@H](C)N(C(=O)c1cnccn1)C[C@@H](C)[C@H](OC)CN(C)C2=O`, for which the rescue of ATP level was 3.92% (inactive).

Take `Cc1cc(=O)n2c3c(cccc13)CCC2`: the rescue of ATP level is 0.243% (inactive).

For the compound `CNC(=O)C[C@@H]1CC[C@@H]2[C@@H](COc3ccc(NC(=O)Nc4ccccc4OC)cc3C(=O)N2C)O1`, the rescue of ATP level is 10.7% (inactive).
